Here are results for 12 molecules from PubChem BioAssay (EPA / NIEHS).

In test [1] the target is Bile acid receptor (Homo sapiens) (UniProt Q96RI1). Nature of the test: ATG_IR1_CIS: Attagene CIS-FACTORIAL HepG2 Assay for human Nuclear Receptor Subfamily 1 Group H Member 4 (NR1H4), IR1 submotif (AID 2282946; active = hit-call score of the fitted dose curve at least 0.9, where 1 is the maximum; inactive = score below 0.9). The note with it: IR1 reporter transcription, actives raise or lower the signal. A digest of the protocol:
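Readout: reporter transcript levels by RT-PCR with fluorescent capillary electrophoresis, from HepG2 cells transiently transfected with multiplexed cis-regulated reporters and dosed 24 h. Gain- or loss-of-signal fitted versus DMSO negative control.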

A short description of test [2]: ATG_GAL4_TRANS: Attagene TRANS-FACTORIAL HepG2 Assay for GAL4 (Internal Marker) (AID 2282976). The note with it: HepG2 Attagene TRANS GAL4 internal marker reporter. The method in brief:
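First, HepG2 cells were transfected with reporter units under GAL4-UAS control. Next, they were treated with chemical for 24 h. Finally, RNA was reverse-transcribed, PCR-amplified, FAM-labelled and resolved by capillary electrophoresis, with induction scored against DMSO.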

Test [3] concerns the target Oxysterols receptor LXR-beta (Homo sapiens) (UniProt P55055). Nature of the test: ATG_LXRb_TRANS: Attagene TRANS-FACTORIAL HepG2 Assay for human Liver X Receptor beta (LXRb) (AID 2282981). As to conditions: HepG2 Attagene TRANS GAL4-LXRb reporter, mRNA. The method in brief:
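Liver-derived HepG2 cells transfected with Gal4-responsive reporters were dosed for 24 h. Activation was scored as rise in reporter mRNA, by RT-PCR and capillary electrophoresis, above DMSO baseline.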

In test [4] the target is Hepatocyte nuclear factor 4-alpha (Homo sapiens) (UniProt P41235). Description: ATG_HNF4a_TRANS: Attagene TRANS-FACTORIAL HepG2 Assay for human Hepatocyte Nuclear Factor 4 alpha (HNF4a) (AID 2282982). The note with it: HepG2 HNF4a transactivation reporter, mRNA readout. A digest of the protocol:
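Using HepG2 liver cells transfected with GAL4-UAS reporter units, chemical-induced mRNA increases were assessed after 24 hours. Fluorescent RT-PCR fragments were separated by capillary electrophoresis and compared with DMSO negative controls.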

Test [5] deals with human Peroxisome Proliferator-activated Receptor delta (PPARd), PPARD (gene 5467) (UniProt Q03181). Nature of the test: ATG_PPARd_TRANS: Attagene TRANS-FACTORIAL HepG2 Assay for human Peroxisome Proliferator-activated Receptor delta (PPARd) (AID 2283002). A digest of the protocol:
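Measured quantity: GAL4-UAS reporter transcript induction in HepG2 after 24 h chemical dosing, with NR-Gal4 chimeras supplied by transient transfection. Detection by RT-PCR and capillary electrophoresis; upward fit against DMSO.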

The target in test [6] is human RAR-related Orphan Receptor beta (RORb), RORB (gene 6096) (UniProt Q92753). Description: ATG_RORb_TRANS: Attagene TRANS-FACTORIAL HepG2 Assay for human RAR-related Orphan Receptor beta (RORb) (AID 2283010). A digest of the protocol: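 Multiplexed transcription-factor reporter assay: HepG2 cells transiently carrying NR-Gal4/GAL4-UAS constructs, 24 h treatment, mRNA quantified by RT-PCR plus capillary electrophoresis fluorescence; activity scored as induction over DMSO.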

Test [7] concerns the target human RAR-related Orphan Receptor gamma (RORg), RORC (gene 6097) (UniProt P51449). Nature of the test: ATG_RORg_TRANS: Attagene TRANS-FACTORIAL HepG2 Assay for human RAR-related Orphan Receptor gamma (RORg) (AID 2283011).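 For AC50: potency for induction of reporter transcripts above DMSO so activators.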 A digest of the protocol:
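First, HepG2 liver cells were transfected with GAL4-UAS-driven reporter constructs and the RORg-Gal4 fusion. Next, they were treated with chemical for 24 h. Finally, reporter mRNA was quantified by RT-PCR and capillary electrophoresis, with upward activity fitted against DMSO.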

The target of test [8] is human Vitamin D Receptor (VDR), VDR (gene 7421) (UniProt P11473). Description: ATG_VDR_TRANS: Attagene TRANS-FACTORIAL HepG2 Assay for human Vitamin D Receptor (VDR) (AID 2283022). A digest of the protocol: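 Steps: transfect HepG2 with GAL4-UAS-driven reporter constructs; dose compounds 24 h; isolate RNA, reverse-transcribe, PCR-amplify with 6-FAM-labelled primer extension and HpaI digestion; quantify fragments by capillary electrophoresis relative to DMSO.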

Test [9] in a line: ATG_XTT_Cytotoxicity: Cytotoxicity Assessment in the Attagene TRANS-FACTORIAL HepG2 Assay (AID 2283584).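 For AC50: cells exposed to compound for 24 h before reading; active means loss of viability signal versus DMSO baseline.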 A digest of the protocol:
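Cells: human HepG2, transiently transfected with MRTU reporter constructs. Exposure 24 h. Readout: XTT, cell number. Baseline/neg ctrl DMSO; loss-of-signal scored.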

Test [10] in a line: TOX21_p53_BLA_p2_viability: Viability Assessment in the Tox21 HCT-116 p53 Agonism Beta-lactamase Assay, Phase 2 (AID 2283591).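 Note: compound exposure lasted 16 h at 37 °C; actives lower the ATP signal meaning cytotoxicity.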 The method in brief: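 HCT-116 p53-bla cells (4000/well) rested 5 h at 37C, then received compounds in DMSO (217-fold dilution) for 16 h at 37C, 5% CO2. After the CCF4 read, CellTiter-Glo was added; ATP luminescence was read after 30 min at room temperature.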

Test [11] can be described thus: TOX21_p53_BLA_p3_viability: Viability Assessment in the Tox21 HCT-116 p53 Agonism Beta-lactamase Assay, Phase 3 (AID 2283593).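 Note: cells exposed to compound for 16 h before reading.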 The method in brief:
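HCT-116 cells (4000/well) rested 5 h at 37C, then got DMSO compounds by pin tool (217-fold dilution) for 16 h at 37C, 5% CO2. After the bla read, CellTiter-Glo was added and luminescence read at 30 min, room temperature.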

Test [12] concerns the target Cellular tumor antigen p53 (Homo sapiens) (UniProt P04637). Description: TOX21_p53_BLA_p3_ratio: Tox21 HCT-116 p53 Agonism Beta-lactamase Assay, Ratio, Phase 3 (AID 2283596). The method in brief: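 Cells were seeded at 4000/well, rested 5 h at 37C, then dosed with DMSO compound solutions (217-fold dilution) for 16 h. CCF4-AM substrate was loaded for 2 h at room temperature, and the 460/530 nm emission ratio was fitted for gain of signal versus DMSO.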

Test [13] can be described thus: CCTE_Harrill_HTTr_Viability_MCF7: CCTE's 6-hour Cell Viability Assessment for the High-Throughput Transcriptomics (HTTr) Platform, in MCF-7 cells cultured in DMEM + 10% fetal bovine serum, Harrill Lab (AID 2284010; active = hit-call score of the fitted dose curve at least 0.9, where 1 is the maximum; inactive = score below 0.9). A digest of the protocol: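 Eight-point concentration series, six-hour exposure. Propidium iodide exclusion imaged to assess membrane integrity as a cytotoxicity readout; bidirectional fitting was done with DMSO as negative control and activity baseline.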

Test [14] deals with Retinoic acid receptor alpha (Homo sapiens) (UniProt P10276). Description: ATG_DR5_RAR_CIS: Attagene CIS-FACTORIAL HepG2 Assay for human Retinoic Acid Receptor Alpha (RARE), DR5 submotif (AID 2282934; active = hit-call score of the fitted dose curve at least 0.9, where 1 is the maximum; inactive = score below 0.9). As to conditions: HepG2 Attagene cis-factorial RARE DR5 reporter, mRNA; actives raise or lower the signal. The method in brief: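 Transfected HepG2 reporter cells are exposed to chemicals for 24 h. Then RNA is extracted and the DR5 element reporter transcript is measured by RT-PCR and capillary electrophoresis, with bidirectional curve fitting relative to DMSO.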

In test [15] the target is Nuclear receptor subfamily 1 group I member 3 (Homo sapiens) (UniProt Q14994). Description: ATG_CAR_TRANS: Attagene TRANS-FACTORIAL HepG2 Assay for human Constitutive Androstane Receptor (CAR) (AID 2282969).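 Note: activators raise reporter mRNA above DMSO so AC50 marks induction.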 As to conditions: HepG2 Attagene TRANS-FACTORIAL CAR reporter. The method in brief:
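Steps: transient transfection of HepG2 with multiple GAL4-UAS reporter units; 24 h compound incubation; RNA isolation, RT-PCR, 6-FAM primer extension, HpaI digest; capillary electrophoresis. Gain-of-signal relative to DMSO negative control.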

Test [16] addresses human Peroxisome Proliferator-activated Receptor alpha (PPARa), PPARA (gene 5465) (UniProt Q07869). Nature of the test: ATG_PPARa_TRANS: Attagene TRANS-FACTORIAL HepG2 Assay for human Peroxisome Proliferator-activated Receptor alpha (PPARa) (AID 2283001).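 For AC50: potency for gain of reporter signal over DMSO so agonist or activator.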 The method in brief:
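Exposure: 24 h, transiently transfected HepG2 cells. Endpoint: GAL4-UAS reporter mRNA, RT-PCR with capillary electrophoresis fluorescence. Baseline: DMSO; increases fitted.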

Test [17] addresses Oxysterols receptor LXR-alpha (Homo sapiens) (UniProt Q13133). Nature of the test: ATG_LXRa_TRANS: Attagene TRANS-FACTORIAL HepG2 Assay for human Liver X Receptor alpha (LXRa) (AID 2282980). As to conditions: HepG2 Attagene TRANS reporter, LXRa transactivation. A digest of the protocol: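 Transfect HepG2 with GAL4-UAS multiplex reporter constructs (TRANS format, chimeric receptor-GAL4); treat 24 h; extract RNA, reverse-transcribe, PCR-amplify, FAM-label, HpaI-digest; resolve fragments by capillary electrophoresis. Upward response vs DMSO.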

Test [18] addresses Nuclear receptor subfamily 1 group I member 2 (Homo sapiens) (UniProt O75469). Nature of the test: ATG_PXR_TRANS: Attagene TRANS-FACTORIAL HepG2 Assay for human Pregnane X Receptor (PXR) (AID 2283008). A digest of the protocol:
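Transient HepG2 transfectants carrying multiplexed reporter transcription units; PXR activity read through a Gal4 chimera. 24 h exposure. RT-PCR/CE fluorescence; upward curve fit referenced to DMSO.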

Test [19] addresses Nuclear receptor subfamily 4 group A member 2 (Homo sapiens) (UniProt P43354). Nature of the test: ATG_NURR1_TRANS: Attagene TRANS-FACTORIAL HepG2 Assay for human Nuclear Receptor Related Protein 1 (NURR1) (AID 2282985). The note with it: HepG2 Attagene TRANS reporter, mRNA readout. A digest of the protocol: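 Chimeric NR-Gal4 proteins were expressed in human HepG2 cells bearing GAL4-UAS reporter units, and induced reporter mRNA was quantified 24 h post-dosing by RT-PCR and capillary electrophoresis.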

Test [20] in a line: TOX21_p53_BLA_p4_viability: Viability Assessment in the Tox21 HCT-116 p53 Agonism Beta-lactamase Assay, Phase 4 (AID 2283597).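 Note: hits lower the luminescence signal meaning cytotoxicity.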 A digest of the protocol: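 Readout: ATP luminescence (CellTiter-Glo), measured 30 min after reagent addition at RT. The reagent followed a 2 h CCF4-AM incubation, and the cells had been exposed to compound for 16 h at 37C.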

Results filed as inconclusive are left out. Activity calls are given as the source filed them. Rule for the calls, unless noted: active = hit-call score of the fitted dose curve at least 0.9, where 1 is the maximum; inconclusive = response in the unintended direction; inactive = score below 0.9.

Sequence of Hepatocyte nuclear factor 4-alpha (Homo sapiens) (P41235 whole entry, looked up, the tested form may be a part): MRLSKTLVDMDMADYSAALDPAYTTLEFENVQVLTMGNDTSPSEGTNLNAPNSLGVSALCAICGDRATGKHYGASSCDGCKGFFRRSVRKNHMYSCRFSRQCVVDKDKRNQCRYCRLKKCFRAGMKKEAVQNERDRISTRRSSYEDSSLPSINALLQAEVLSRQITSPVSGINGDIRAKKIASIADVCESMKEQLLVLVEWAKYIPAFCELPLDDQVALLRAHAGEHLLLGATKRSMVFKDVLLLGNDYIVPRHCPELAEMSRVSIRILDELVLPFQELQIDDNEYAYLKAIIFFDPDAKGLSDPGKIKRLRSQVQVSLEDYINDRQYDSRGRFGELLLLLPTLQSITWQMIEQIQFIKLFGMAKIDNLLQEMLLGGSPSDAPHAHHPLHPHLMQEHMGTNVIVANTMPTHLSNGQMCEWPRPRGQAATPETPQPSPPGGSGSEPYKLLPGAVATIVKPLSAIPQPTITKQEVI
Sequence of Retinoic acid receptor alpha (Homo sapiens) (P10276 whole entry, looked up): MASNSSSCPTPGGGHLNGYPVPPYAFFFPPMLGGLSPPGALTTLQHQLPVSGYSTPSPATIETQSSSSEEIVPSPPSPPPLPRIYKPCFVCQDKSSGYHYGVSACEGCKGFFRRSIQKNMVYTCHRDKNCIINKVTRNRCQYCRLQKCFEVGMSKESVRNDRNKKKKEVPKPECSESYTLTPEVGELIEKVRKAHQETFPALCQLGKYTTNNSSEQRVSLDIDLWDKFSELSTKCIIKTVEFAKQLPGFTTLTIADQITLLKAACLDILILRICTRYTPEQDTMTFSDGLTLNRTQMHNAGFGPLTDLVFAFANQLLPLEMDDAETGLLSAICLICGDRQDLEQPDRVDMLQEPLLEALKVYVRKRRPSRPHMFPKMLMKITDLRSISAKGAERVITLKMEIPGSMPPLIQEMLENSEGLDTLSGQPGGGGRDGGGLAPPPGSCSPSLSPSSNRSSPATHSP
Sequence of Nuclear receptor subfamily 4 group A member 2 (Homo sapiens) (P43354 whole entry, looked up, the tested form may be a part): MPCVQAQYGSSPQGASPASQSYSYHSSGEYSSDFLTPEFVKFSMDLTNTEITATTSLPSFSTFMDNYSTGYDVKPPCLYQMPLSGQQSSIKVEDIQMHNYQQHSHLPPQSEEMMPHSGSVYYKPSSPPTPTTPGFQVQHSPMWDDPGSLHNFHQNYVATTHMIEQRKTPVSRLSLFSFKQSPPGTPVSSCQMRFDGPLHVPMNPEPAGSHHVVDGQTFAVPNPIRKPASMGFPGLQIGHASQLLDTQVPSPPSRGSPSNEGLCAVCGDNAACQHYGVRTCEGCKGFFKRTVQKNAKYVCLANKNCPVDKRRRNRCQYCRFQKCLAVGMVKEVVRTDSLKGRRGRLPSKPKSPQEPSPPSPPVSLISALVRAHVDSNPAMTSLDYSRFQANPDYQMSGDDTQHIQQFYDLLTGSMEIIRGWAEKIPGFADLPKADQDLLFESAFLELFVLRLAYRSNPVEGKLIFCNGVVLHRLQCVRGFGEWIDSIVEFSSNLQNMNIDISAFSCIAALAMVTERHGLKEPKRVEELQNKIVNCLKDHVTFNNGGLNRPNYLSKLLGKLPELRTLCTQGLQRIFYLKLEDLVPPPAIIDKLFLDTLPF
Sequence of human RAR-related Orphan Receptor gamma (RORg), RORC (gene 6097) (P51449 whole entry, looked up, the tested form may be a part): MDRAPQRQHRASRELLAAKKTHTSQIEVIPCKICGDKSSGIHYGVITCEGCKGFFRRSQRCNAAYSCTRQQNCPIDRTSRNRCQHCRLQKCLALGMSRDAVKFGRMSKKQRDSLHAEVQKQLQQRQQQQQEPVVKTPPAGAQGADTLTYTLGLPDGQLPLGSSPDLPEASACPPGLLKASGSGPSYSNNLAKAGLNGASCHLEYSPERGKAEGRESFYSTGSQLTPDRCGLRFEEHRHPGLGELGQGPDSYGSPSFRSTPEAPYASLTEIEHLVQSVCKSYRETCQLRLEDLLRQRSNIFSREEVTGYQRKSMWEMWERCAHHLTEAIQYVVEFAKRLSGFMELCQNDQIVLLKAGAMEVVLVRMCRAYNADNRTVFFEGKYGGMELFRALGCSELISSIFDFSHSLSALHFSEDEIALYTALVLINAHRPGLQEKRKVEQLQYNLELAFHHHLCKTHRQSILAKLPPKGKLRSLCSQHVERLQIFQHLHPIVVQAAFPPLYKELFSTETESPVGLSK
Sequence of Nuclear receptor subfamily 1 group I member 2 (Homo sapiens) (O75469 whole entry, looked up, the tested form may be a part): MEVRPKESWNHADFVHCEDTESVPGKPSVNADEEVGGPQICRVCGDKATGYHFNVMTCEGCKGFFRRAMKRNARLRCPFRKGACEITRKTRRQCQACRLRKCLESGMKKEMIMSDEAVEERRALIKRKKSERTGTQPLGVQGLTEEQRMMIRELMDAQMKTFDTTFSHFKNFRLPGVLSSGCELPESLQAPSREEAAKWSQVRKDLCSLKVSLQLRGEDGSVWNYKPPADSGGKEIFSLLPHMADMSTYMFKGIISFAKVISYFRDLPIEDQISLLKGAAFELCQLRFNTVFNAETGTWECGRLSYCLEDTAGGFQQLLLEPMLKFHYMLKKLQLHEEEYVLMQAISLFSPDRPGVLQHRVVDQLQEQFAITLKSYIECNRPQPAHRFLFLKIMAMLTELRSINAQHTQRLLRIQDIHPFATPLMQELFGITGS
Sequence of human Peroxisome Proliferator-activated Receptor alpha (PPARa), PPARA (gene 5465) (Q07869 whole entry, looked up, the tested form may be a part): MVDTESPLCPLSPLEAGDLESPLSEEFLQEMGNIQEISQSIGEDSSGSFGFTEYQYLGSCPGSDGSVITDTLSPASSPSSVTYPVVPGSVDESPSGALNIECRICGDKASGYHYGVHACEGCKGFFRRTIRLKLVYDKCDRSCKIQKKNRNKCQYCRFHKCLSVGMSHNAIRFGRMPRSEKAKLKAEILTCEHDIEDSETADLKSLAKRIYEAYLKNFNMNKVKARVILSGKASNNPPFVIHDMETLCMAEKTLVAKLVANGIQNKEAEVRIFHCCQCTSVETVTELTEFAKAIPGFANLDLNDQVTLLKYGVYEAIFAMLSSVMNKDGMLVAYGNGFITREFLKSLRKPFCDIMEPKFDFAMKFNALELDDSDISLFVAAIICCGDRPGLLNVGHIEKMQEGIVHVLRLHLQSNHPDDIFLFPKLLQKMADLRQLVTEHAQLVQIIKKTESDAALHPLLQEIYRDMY
Sequence of Nuclear receptor subfamily 1 group I member 3 (Homo sapiens) (Q14994 whole entry, looked up, the tested form may be a part): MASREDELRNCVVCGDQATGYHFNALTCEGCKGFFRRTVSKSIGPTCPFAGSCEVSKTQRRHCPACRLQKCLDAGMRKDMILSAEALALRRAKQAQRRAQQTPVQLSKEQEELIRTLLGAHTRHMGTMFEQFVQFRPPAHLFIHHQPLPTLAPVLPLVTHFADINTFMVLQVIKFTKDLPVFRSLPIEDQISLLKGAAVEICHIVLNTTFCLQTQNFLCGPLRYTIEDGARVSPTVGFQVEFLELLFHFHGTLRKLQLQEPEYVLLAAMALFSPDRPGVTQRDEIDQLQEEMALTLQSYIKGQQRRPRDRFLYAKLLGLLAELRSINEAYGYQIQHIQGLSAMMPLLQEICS
Sequence of human Vitamin D Receptor (VDR), VDR (gene 7421) (P11473 whole entry, looked up, the tested form may be a part): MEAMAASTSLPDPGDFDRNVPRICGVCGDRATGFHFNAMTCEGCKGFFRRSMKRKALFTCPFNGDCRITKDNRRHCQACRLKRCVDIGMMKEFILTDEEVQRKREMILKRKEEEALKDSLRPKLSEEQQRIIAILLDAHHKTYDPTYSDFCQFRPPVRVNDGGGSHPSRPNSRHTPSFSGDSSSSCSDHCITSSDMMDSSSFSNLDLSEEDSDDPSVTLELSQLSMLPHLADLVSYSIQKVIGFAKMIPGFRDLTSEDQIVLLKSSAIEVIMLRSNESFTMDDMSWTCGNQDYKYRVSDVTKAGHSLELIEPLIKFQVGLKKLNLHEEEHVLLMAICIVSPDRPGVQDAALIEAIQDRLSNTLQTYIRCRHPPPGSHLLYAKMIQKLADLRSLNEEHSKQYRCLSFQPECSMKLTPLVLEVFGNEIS
Sequence of Bile acid receptor (Homo sapiens) (Q96RI1 whole entry, looked up): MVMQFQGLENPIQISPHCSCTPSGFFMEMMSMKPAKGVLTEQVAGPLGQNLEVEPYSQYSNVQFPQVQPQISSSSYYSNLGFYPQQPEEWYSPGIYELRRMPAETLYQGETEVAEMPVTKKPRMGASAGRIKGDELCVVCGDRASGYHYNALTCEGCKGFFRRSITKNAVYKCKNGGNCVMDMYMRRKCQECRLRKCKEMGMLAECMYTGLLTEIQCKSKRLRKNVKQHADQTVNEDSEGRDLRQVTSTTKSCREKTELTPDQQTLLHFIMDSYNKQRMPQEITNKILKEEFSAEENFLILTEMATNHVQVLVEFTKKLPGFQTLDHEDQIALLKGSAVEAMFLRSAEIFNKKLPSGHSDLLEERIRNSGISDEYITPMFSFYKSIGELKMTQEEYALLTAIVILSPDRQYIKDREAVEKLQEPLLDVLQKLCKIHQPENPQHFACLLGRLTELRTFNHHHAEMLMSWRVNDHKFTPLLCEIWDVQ
Sequence of Oxysterols receptor LXR-alpha (Homo sapiens) (Q13133 whole entry, looked up, the tested form may be a part): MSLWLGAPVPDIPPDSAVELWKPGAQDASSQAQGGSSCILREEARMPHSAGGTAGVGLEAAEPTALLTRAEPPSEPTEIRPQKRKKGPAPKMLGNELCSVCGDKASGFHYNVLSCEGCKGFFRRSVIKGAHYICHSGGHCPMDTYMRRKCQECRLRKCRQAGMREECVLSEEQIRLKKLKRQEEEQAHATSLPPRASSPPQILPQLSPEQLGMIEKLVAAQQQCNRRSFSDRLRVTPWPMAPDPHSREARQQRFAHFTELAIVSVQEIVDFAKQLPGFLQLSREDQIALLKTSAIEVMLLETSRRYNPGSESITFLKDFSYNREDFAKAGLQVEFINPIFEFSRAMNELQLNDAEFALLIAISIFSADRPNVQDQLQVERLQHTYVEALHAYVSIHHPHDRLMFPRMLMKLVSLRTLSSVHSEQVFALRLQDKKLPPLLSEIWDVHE

Turning to `CCC[N+](=O)[O-]`, the molecule was called inactive in test [1], in test [2], in test [3], in test [4], in [5] and in test [6]. For the same molecule, the molecule was classed as inactive in test [7], in [8], in test [9], in test [10], in test [11] and in test [12]. Besides, the outcome in test [13] was inactive.
Regarding `Cc1ccccc1CCl`, the call in [14], in test [15], in [2], in test [3], in test [16] and in test [5] was inactive. Further, the molecule was classed as inactive in test [6], in [7] and in [12].
For `CC(C)(Cl)Cl`, the call in [14], in test [15], in test [2], in test [17], in test [3] and in test [16] was inactive. For the same molecule, the call in [5], in test [18], in test [9], in test [11], in [12] and in test [13] was inactive.
In the case of `CC(C)CCCCCCCOP(=O)(Oc1ccccc1)Oc1ccccc1`, the result in test [1], in test [15], in [2], in test [3], in test [5] and in test [8] was inactive. Also, the call in test [9], in [10], in [11], in test [12] and in test [20] was inactive. Further, the AC50 (as a rule, the concentration at which the activity in the assay is half-maximal) in test [19] is 26.6 µM (active); in test [18], 711 nM (active).
Turning to `O=[N+]([O-])c1cc(C(F)(F)F)c(Cl)c([N+](=O)[O-])c1Cl`, the molecule was classed as inactive in [1], in [17], in [3] and in test [18]. Further, the AC50 in test [4] was 11.1 µM (active); in [16], 52.5 µM (active); in test [5] it was 41.1 µM (active); in [7], 7.97 µM (active); in [10], 35.2 µM (active); in test [11], 35.6 µM (active). The AC50 in test [12] was 22.2 µM (active); in [20] it was 35.9 µM (active).
Consider `S=c1[nH]c2ccccc2[nH]1`, for which the outcome in [14], in test [15], in test [2], in test [4], in [19] and in test [16] was inactive. Besides, the call in [18], in [9], in test [10], in test [11], in test [12] and in test [20] was inactive.
`C=Cc1cccc(CCl)c1`: the molecule was called inactive in [1], in test [15], in test [19], in test [16], in test [7] and in [9]. In addition, the molecule was called inactive in test [10], in test [11], in test [12] and in [20].
`CNC(=N[N+](=O)[O-])NCC1CCOC1` (stereo not given): the molecule was called inactive in [1], in test [2], in test [6], in test [7], in [12] and in test [13].
On to `Cc1ccc(N(SC(F)(Cl)Cl)S(=O)(=O)N(C)C)cc1`, for which the molecule was classed as inactive in test [14], in test [1], in test [17], in [19], in test [5] and in test [8]. The molecule was called inactive in test [10], in [12] and in test [13]. Further, the concentration at half-maximal activity (AC50) in test [9] was 38.7 µM (active); in test [20], 87.1 µM (active).
Consider `CCc1cc(C)cc(CC)c1-c1c(OC(=O)C(C)(C)C)n2n(c1=O)CCOCC2`, for which the molecule was called inactive in [1], in [2], in test [19], in test [5], in test [6] and in test [7]. Besides, the result in test [13] was inactive.
Take `C=CCO`: the outcome in test [16], in test [5], in test [11] and in test [12] was inactive.
As for `CCC(=O)c1ccc(Cl)cc1`, the call in [14], in test [15], in [2], in [17], in test [3] and in test [19] was inactive. Besides, the molecule was called inactive in [5], in test [18], in [7], in [8] and in test [9].
